Source: PubChem
FAS TE block: FAS thioesterase (human) inhibition. 360,000 compounds, 0.67% hits. inhibition, % at 15 µM. recombinant FAS-TE, OMFH fluorogenic substrate, fluorescence endpoint. P49327. AID 602261;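 active means compounds whose normalised, plate-corrected inhibition of enzyme fluorescence in the single-dose primary screen is 50% or more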
ADAM17 inh: inhibitors of human ADAM17; AID 720648; inhibition, % at 6.95 µM; 370,000 compounds, 0.83% hits; recombinant ADAM17, EDANS/DABCYL FRET peptide cleavage;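 active means inhibition above the mean of compounds lying between control limits plus 3 SD, set per campaign, cut at about 8.5% in these data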
KLK7 zymogen act: activates the human kallikrein-7 zymogen; P49862; purified proKLK7, EDANS-DABCYL substrate fluorescence; 100% is mature enzyme control, 0% vehicle; activation, % at 7 µM; 370,000 compounds, 0.9% hits;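 active means activation above the mean of all tested compounds plus 3 SD, computed per campaign excluding outliers beyond control limits, cut at about 13% in these data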
Target sequence (P49862 whole entry, looked up): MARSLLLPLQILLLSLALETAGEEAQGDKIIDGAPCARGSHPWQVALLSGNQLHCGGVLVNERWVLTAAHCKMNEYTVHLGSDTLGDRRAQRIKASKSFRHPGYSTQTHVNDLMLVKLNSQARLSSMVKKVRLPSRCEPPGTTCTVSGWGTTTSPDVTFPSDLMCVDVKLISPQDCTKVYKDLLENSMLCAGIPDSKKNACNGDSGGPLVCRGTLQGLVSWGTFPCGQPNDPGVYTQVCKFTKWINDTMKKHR
ADAM10 inh: inhibits human ADAM10; recombinant ADAM10, EDANS/DABCYL FRET peptide cleavage, 3 h; inhibition, % at 7 µM; 370,000 compounds, 0.62% hits; AID 720582;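 active means inhibition above a per-campaign cutoff equal to the mean of compounds falling between control-based bounds plus 3 SD, cut at about 20% in these data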
NR3A LBD binder: NR3A (human) ligand-binding domain modulation; NR3A LBD differential scanning fluorimetry, Tm shift; 0% = protein alone, 100% = glycine-bound protein; Tm shift relative to glycine control, % at 25 µM; 340,000 compounds, 2.5% hits; AID 1259313;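 active means melting temperature shift of at least 10% of the positive control shift, at one fixed dose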
Hits are given with their value; - = inactive; . = no result shown. Most compounds without a hit are left out; they make up all but 4.6% or so of the library.

SMILES	FAS TE block	ADAM17 inh	KLK7 zymogen act	ADAM10 inh	NR3A LBD binder
CC1(C)COC(c2cccn2Cc2ccc(F)cc2Cl)=N1	-	-	-	-	-
COc1cc(/C=C2/SC(=S)NC2=O)ccc1OS(=O)(=O)c1ccc(C)cc1	57	.	.	.	-
COc1cc(NC(=O)COC(=O)[C@@H]2CCCN2S(=O)(=O)c2ccc(Cl)cc2)cc(OC)c1OC	-	-	-	-	11
O=C(Nc1ccc(Cl)c(Cl)c1)Nc1ccon1	-	-	-	-	28
S=c1nc[nH]c2c1[nH]c1ccc(Cl)cc12	-	-	-	-	33
CCN(C(=O)C1CCCN(c2nnc(-n3cccc3)s2)C1)c1ccccc1C (stereo unspecified)	.	-	-	-	.
O=[N+]([O-])c1cc(Cl)cc2c1nc(NCCO)c1ccccc12	-	-	-	-	13
N#Cc1c(-c2ccc(Cl)cc2)n(O)c2ccccc12	-	.	.	.	23.2
COCCN1C(=O)C2=C(C1=O)C1N(C)c3ccccc3[C@@]13C[C@@H](CO)N(C(=O)CCC(=O)OC)C3=N2 (stereo partly specified)	.	-	-	-	.
COc1ccc(NS(=O)(=O)c2ccc(N3CCCC3)c(NC(=S)Nc3cccc(C)c3C)c2)cc1	-	-	-	-	-
COc1cccc(NC(=O)CSc2nnc(NC(=O)C3CC3)s2)c1	-	-	-	-	31.0
Nc1cc(N)nc(SCC(=O)c2ccc3c(c2)NC(=O)CO3)n1	-	-	-	-	153
CC(C)OP(=O)(OC(C)C)C(Nc1ccccc1)c1ccc2c(c1)OCO2 (stereo unspecified)	-	-	-	-	11.9
Cc1ccc2[nH]c3nc(N/N=C/c4cccc(O)c4)nnc3c2c1	-	-	-	-	10
Cc1cc(-c2cc(NC(=O)Cc3c[nH]c4ccccc34)ccc2Nc2cccnc2)ccc1F	.	-	-	-	.
Cc1ccc2oc(-c3ccc(NC(=O)c4cccnc4)cc3)nc2c1	-	-	-	-	35
COC(=O)c1cc(S(=O)(=O)N2CCN(C(C)=O)CC2)cn1C	.	-	-	-	.
S=C(Nc1ccccc1I)OC1CCC12CCC(c1ccccc1)CC2 (stereo unspecified)	.	-	.	-	.
CCCCC[C@H](C)N1C[C@H](COCc2ccccc2)Oc2cc(N3CCC[C@@H]3CO)ccc2S1(=O)=O	-	-	-	-	.
O=C(NCc1ccccc1)c1ccc(NC(=O)c2ccco2)cc1	-	-	-	-	19
CC(C)=CCC/C(C)=C/Cc1c(O)ccc(C(=O)/C=C/c2ccc(O)cc2)c1O	-	-	-	-	29
C=CC[C@@H]1NN2C(=O)[C@@H](CCCC)[C@@H]3c4ccccc4C=NN3[C@@H]2c2ccccc21	.	-	-	-	.
O=C(N[C@H](C(=O)N1CCC[C@H]1C(=O)NC1CCCC1)C1CCCCC1)C1CCCC1	.	-	-	-	.
N#CCC(=O)Nc1ccc(C(=O)NNC(=S)NC2CCCCC2)cc1	-	-	-	-	29
CN1C2=N[C@H](c3ccc(Br)cc3)CC(=O)N2/C(=C\c2ccccc2)[C@@H]1c1ccccc1	.	-	.	-	.
SMILES	FAS TE block	ADAM17 inh	KLK7 zymogen act	ADAM10 inh	NR3A LBD binder
COc1ccccc1NC(=O)Nc1nc(CC(=O)Nc2ccc(F)c(F)c2)cs1	-	-	-	-	34
C=CC[C@@H]1NN2C(=O)[C@@H](C)[C@@H]3c4ccccc4C=NN3[C@@H]2c2ccccc21	.	-	-	-	.
CCOC(=O)c1[nH]c2ccc(OC)cc2c1NC(=S)N1CCN(c2ccc(F)cc2)CC1	-	-	-	-	-
C[C@H](NC(=O)OCc1ccccc1)P(=O)(O)O	.	-	-	-	.
CC(C)(C)NC(=O)COC(=O)c1ccccc1NC(=O)c1ccco1	-	-	-	-	-
O=C(Nc1ccc(Cl)c(Cl)c1)Nn1cnnc1	-	-	-	-	-
C/C=C/C(=O)N1CCC(C(=O)NCC2COc3ccccc3O2)CC1 (stereo unspecified)	.	-	-	-	.
O=C(N/N=C/c1ccc(OC(F)F)cc1)c1ccc(CSc2nc3ccccc3[nH]2)cc1	-	-	-	-	26
C/C=C(\C)C(=O)Nc1cccc(C2=NOC3(C2)C[C@@H](C(N)=O)N(C(=O)c2cc([N+](=O)[O-])cc([N+](=O)[O-])c2C)C3)c1 (stereo partly specified)	-	-	-	-	-
CC(=O)c1ccc(NC(=O)CSc2nnc(NC(=O)c3ccco3)s2)cc1	-	.	.	.	19
CCCCCCCCCCOC(=O)Cn1c(COc2ccccc2C)[n+](C)c2ccccc21	-	.	.	.	31
CN1C(=O)c2cc(NC(=O)C3CCCCC3)ccc2OC[C@H]2O[C@@H](CC(=O)NC3CCCC3)CC[C@H]21	.	-	-	-	.
O=C(Nc1ccc(C(F)(F)F)cc1)OC1CCC12CCCCC2 (stereo unspecified)	.	-	-	-	.
Cc1ccccc1OCC(=O)OCC(=O)c1ccc(OCc2ccccc2)cc1	-	-	-	-	25
C[C@]12c3[nH]c4ccc(Cl)cc4c3CCN1C(=O)[C@@H](CC(=O)NCCN1CCOCC1)C[C@@H]2C(=O)N1CCOCC1	-	-	-	-	-
COC(=O)[C@]12C[C@H](CC(=O)NCc3cccc4ccccc34)C(=O)N(CCC3=CCCCC3)C1=C[C@H](C(C)C)O[C@@H]2C1CC1	.	-	-	-	.
Cn1ccc2ccc(-c3ccc4c(c3)[C@]3(CCC[C@@H](OCc5ccccc5)[C@@H]3NC(=O)CCc3ccccc3)C(=O)N4Cc3ccccc3)cc21	.	-	-	-	.
O=C(N/N=C/c1cc2c(cc1Br)OCO2)c1cc2ccccc2o1	-	-	-	-	13
O=c1c2cc3cccnc3nc2ncn1CCc1c[nH]c2ccccc12	.	-	-	-	.
Nc1nonc1-n1nnc(C(=O)N/N=C/c2cccnc2)c1CSc1ccccc1	-	-	-	-	19
COc1cc2c(cc1OC)C1(CCCC1)C(N)=C2C#N	-	-	-	-	10.8
CCCCN(CCCC)S(=O)(=O)c1ccc(NC(=O)c2ccc([N+](=O)[O-])cc2Cl)cc1	-	-	-	-	-
COc1cccc(C2Nc3ccccc3C(=O)N2Cc2ccccc2)c1 (stereo unspecified)	-	-	-	-	-
NS(=O)(=O)c1cccc(Nc2nc3ccccc3nc2NS(=O)(=O)c2ccc(Cl)cc2)c1	-	-	-	-	28
O=C1C(Cl)=C(Nc2ccccc2O)C(=O)N1CCc1ccccc1	-	15.8	-	32.8	-
SMILES	FAS TE block	ADAM17 inh	KLK7 zymogen act	ADAM10 inh	NR3A LBD binder
CN(Cc1ccc(F)cc1)C(=O)c1cccc2c1C(=O)N(Cc1cccnc1)C2	.	-	-	-	.
O=C(CN1C(=O)C(=O)N(Cc2ccco2)C1=O)c1c[nH]c2ccccc12	-	-	-	-	-
COC(=O)c1cn(-c2ccc3c(c2)[C@]2(CC(=O)N(C)C2c2ccccc2)C(=O)N3CC(C)C)nn1 (stereo partly specified)	.	-	-	-	.
CCn1c2c(n(C(C)=O)c1=O)C=C(C(=O)N1CCCC1)C(C)C(c1ccccc1)=C2 (stereo unspecified)	.	-	-	-	.
Cc1ccc(C2=NOC(=O)/C2=C\c2ccc(C)o2)cc1	-	-	-	-	13
CC(C)C[C@@H]1NC(=O)[C@H]2C[C@]3(c4ccccc4)c4ccccc4N[C@H]3N2C1=O	.	-	-	-	.
